Assay results: PubChem BioAssay (Tox21)
Results filed as inconclusive are left out. A call without a number means that no potency is given here. Active and inactive are the calls of the source. Calls come from the whole dose curve; as a rule, active = well fitted cell-killing curve with a large enough effect in the repeat runs; inconclusive = weak or mixed curves, or effect the other way; inactive = flat fitted curve, though single readings scatter.

test: cAMP Responsive Elements (CRE) small molecule antagonists, cell-based qHTS assay: qHTS cell viability counter screen (AID 2060913); conditions: CRE-bla HEK293T viability, CellTiter-Glo luminescence, 5 h; series mostly up to 92.4 µM; note: nearly all actives have a fitted effect of over 40% in size
Procedure, shortened: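 CRE-bla HEK293T cells (2,000/well, 18 h) given compound plus NKH477 0.25 uM final for 3 h at 37C; viability counter-screen by CellTiter-Glo luminescence in same wells after 30 min.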
Potency is the fitted concentration of half-maximal effect.

SMILES	Potency
CNC(=O)C(c1ccccc1)c1ccccc1	inactive
CC(N)=O	inactive
OCC(CO)(CO)COCC(CO)(CO)CO	inactive
Clc1cccc(C(c2ccc3nc[nH]c3c2)n2ccnc2)c1 (centres undefined)	inactive
CC(C)c1cccc(C(C)C)c1N1C(=O)c2ccc(O)cc2C1=O	61.1 µM (active)
CCCCCC[C@@H](O)C/C=C\CCCCCCCC(=O)OC	inactive
CC(C)COC(=O)CC(C(=O)OCC(C)C)S(=O)(=O)O (centres undefined)	inactive
CCCCCCCCCCCCN1CCCC1=O	inactive
C[C@H]1C[C@H](O)c2ccsc2S1(=O)=O	inactive
O=C1c2c(O)ccc([N+](=O)[O-])c2C(=O)c2c([N+](=O)[O-])ccc(O)c21	27.1 µM (active)
CCC[Si](OC)(OC)OC	inactive
CC(C)(C)c1ccc(OC2CCCCC2O)cc1 (centres undefined)	inactive
NCCO	inactive
COc1cc(C)ccc1C(C)C	inactive
Cc1oncc1C(=O)Nc1ccc(C(F)(F)F)cc1	inactive
CSc1ccc(Oc2ccc(S(N)(=O)=O)cc2CN(C)C)cc1C	inactive
CC(C)(C)NC(=O)[C@@H]1C[C@@H]2CCCC[C@@H]2CN1C[C@@H](O)[C@H](Cc1ccccc1)NC(=O)[C@H](CC(N)=O)NC(=O)c1ccc2ccccc2n1	61.9 µM (active)
CCCCCC	inactive
Cc1[nH]nc2c1N=C(c1ccccc1Cl)c1cc([N+](=O)[O-])ccc1N2	inactive
Cc1cc(CC(=O)O)n(C)c1C(=O)c1ccc(Cl)cc1	inactive

SMILES	Potency
CCCCCCCCC(C)=O	inactive
CCOC(=O)O[C@H](C)OC(=O)c1ccc2c(c1)cc(C(=O)NC1CCN(C(C)C)CC1)n2Cc1cc(-c2ccc(Cl)s2)on1	57.1 µM (active)
CCCCCCCCCI	inactive
C=C(C)C(=O)OCCOCCOCCOCCOC(=O)C(=C)C	inactive
Cc1ccc(S(=O)(=O)NC(=O)NN2CC3CCCC3C2)cc1 (centres undefined)	inactive
CC(C)c1nc(CN(C)C(=O)N[C@H](C(=O)N[C@@H](Cc2ccccc2)C[C@H](O)[C@H](Cc2ccccc2)NC(=O)OCc2cncs2)C(C)C)cs1	inactive
CCCCCCCCCCCCCCCCCC#N	inactive
C[C@H](O)C(=O)Nc1c(I)c(C(=O)NC(CO)CO)c(I)c(C(=O)NC(CO)CO)c1I	inactive
CC1=C(Br)C(=O)C(Br)=C/C1=C(/c1ccccc1S(=O)(=O)O)c1cc(Br)c(O)c(Br)c1C	inactive
C=CC(=O)OCC1CCCO1 (centres undefined)	inactive
Brc1c(NC2=NCCN2)ccc2nccnc12	inactive
[Cu+]	inactive
Cc1c(Cl)cccc1Cl	inactive
CC(=O)Oc1ccc(C(c2ccc(OC(C)=O)cc2)c2ccccn2)cc1	inactive
Cc1cc2nc(N)sc2cc1C	inactive
CCN(CC)C(=O)N(CC)CC	inactive
COc1c(N2CCNC(C)C2)c(F)cc2c(=O)c(C(=O)O)cn(C3CC3)c12 (centres undefined)	inactive
OC[C@@H](O)[C@@H](O)[C@H](O)[C@@H](O)CO	inactive
CN(C)C(C)(C)CO	inactive
